From PubChem
Marburg entry inh – qHTS for inhibitors of binding or entry into cells for Marburg Virus. Potency, µM (highest dose often 37.8 µM), without a hit: at the top dose activity change, negative = inhibition, most hits filed as inhibitors. Marburg virus pseudotyped entry inhibition, cell reporter. hit rate 1.8% among 300,000; calls by dose curve; tested in HEK293 cells; note: potency is the fitted concentration of half-maximal effect; % is set by controls: 0 for no effect and ±100 for the full control effect
Shiga inhibitor – A qHTS for Small Molecule Inhibitors of Shiga Toxin; Vero cells, Shiga toxin protein synthesis inhibition reporter; inhibition, % at 38.7 µM; hit rate 9.2% among 290,000; in the data active = inhibition mostly above about 28%, no sharp cut-off; inactive = mostly below about 43%; note: 0% is about no effect
Pf growth 48h – Primary qHTS for delayed death inhibitors of the malarial parasite plastid, 48 hour incubation | P. falciparum luciferase growth in erythrocytes, 48 h | Potency, µM (highest dose often 28.7 µM), for inactives: at the highest dose activity change, negative = inhibition, actives largely listed as inhibitors | hit rate 5.9% among 310,000 | AID 504832, 2011; note: potency is the fitted concentration of half-maximal effect; % is set by controls: 0 for no effect and ±100 for the full control effect
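Parasite viability was followed by luminescence of a genomically integrated firefly luciferase. Cultures held 0.1% parasitemia at 2% hematocrit (final), incubated under 5% CO2 at 37 C.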
Pf growth 96h – Primary qHTS for delayed death inhibitors of the malarial parasite plastid, 96 hour incubation | P. falciparum luciferase reporter growth, 96 h | Potency, µM (highest dose often 28.7 µM), for inactives: top-dose activity change, negative = inhibition, usual class: inhibitors | hit rate 6.9% among 320,000 | AID 504834, 2011; note: potency is the fitted concentration of half-maximal effect; % is set by controls: 0 for no effect and ±100 for the full control effect
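Two parasite generations (96 h, 37 C, 5% CO2) of compound exposure in infected erythrocytes (0.05% parasitemia, 2% hematocrit). Luciferase-reporter P. falciparum; decreased luminescence indicates inhibited growth, aimed at apicoplast-acting delayed death.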
Cycloheximide cs – Cycloheximide Counterscreen for Small Molecule Inhibitors of Shiga Toxin; AID 2314, 2010; max response, %; cell reporter, cycloheximide protein synthesis inhibition counterscreen; hit rate 12% among 300,000; in the data active = max response mostly above about 13%, no sharp cut-off; inactive = mostly below about 14%; note: read at 38.3 µM for the half of the compounds with a filed dose; 0% is about no effect
Lassa entry inh – qHTS for Inhibitors of binding or entry into cells for Lassa Virus. Lassa virus pseudotype entry inhibition, cell reporter. Potency, µM (highest dose often 37.9 µM), inactives show top-dose activity change, negative = inhibition, actives largely listed as inhibitors. hit rate 1.2% among 300,000; calls by dose curve; tested in HEK293 cells; note: potency is the fitted concentration of half-maximal effect; % is set by controls: 0 for no effect and ±100 for the full control effect; nearly all actives have a fitted effect of over 50% in size
* hit, by the source's call; ? = inconclusive; . = no result shown; [ ] = dose if it differs, or a comment. Sampled rows, rich in hits. Any-hit rate of the full collection: about 19%. Unless noted, calls come from the whole dose curve; as a rule, active = well fitted inhibition curve with a large enough effect; inconclusive = small, poorly fitted or top-dose-only effect, or another doubt; inactive = no such curve, though single readings can be large or run the other way.

SMILES | Marburg entry inh | Shiga inhibitor | Pf growth 48h | Pf growth 96h | Cycloheximide cs | Lassa entry inh
CCCC(=O)N1CCN(c2ccc(NC(=O)c3sc4ccccc4c3Cl)cc2)CC1 | -26% | 15 | ? | 4.7µM* | -1 | -18%
CC1=C(C(=O)OCC2CCCCC2)C(c2cccc(F)c2F)CC(=O)N1 (centres undefined) | 0%[46.1 µM] | . | . | . | . | 13%[46.1 µM]
Oc1ccccc1CNc1cccc2cccnc12 | ? | 62* | -2% | -1% | 45* | ?
Cc1cc(/C=C2/C(=N)N3C(c4ccccc4)=CSC3=NC2=O)c(C)n1-c1ccccc1 | 12% | -6 | 19% | 0% | 20* | 16%
O=S(=O)(c1ccccc1Br)N(Cc1ccccc1)CC(O)COCc1ccccc1 (centres undefined) | . | . | . | . | . | -6%[46.1 µM]
CCc1c(C)sc(NC(=S)Nc2cccnc2)c1C(=O)OC | 1%[46.1 µM] | 22* | 28% | 10% | -2 | ?
O=C(/C(=C/O)N=Nc1ccccc1Cl)c1ccccc1 | ? | 98 | ? | ? | 31* | -23%
O=c1[nH]c2ccccc2[n+]([O-])c1-c1ccccc1 | 3%[46.1 µM] | 18 | 10% | 16% | 8 | 8%
Cc1nnc(-c2cccc(Br)c2)c2cn(-c3ccc(Br)cc3)nc12 | ? | -20 | ? | 2.6µM* | -6 | ?
COc1ccc(NC(=O)CCN2C(=O)c3ccccc3S2(=O)=O)c(OC)c1 | -7%[46.1 µM] | 20 | 3% | 22% | 4 | 26%[46.1 µM]
Cc1ccc2sc(N(CCCN(C)C)C(=O)c3ccc(S(=O)(=O)N4CCOCC4)cc3)nc2c1C | -22% | . | 13µM* | ? | . | 20%
CCN1C(=O)[C@H]2[C@@H](c3ccc(C)cc3)N3C(=O)N(c4ccccc4)C(=O)[C@@]3(Cc3ccc(Cl)cc3)[C@H]2C1=O | . | 14 | ? | ? | -3 | .
COc1ccc(OCC(=O)Nc2cc(S(=O)(=O)N3CCCCC3)ccc2OC)cc1 | -9% | . | -5% | 0% | . | -28%
O=c1ccc2ccc(OCc3nnc(-c4ccccc4Br)o3)cc2o1 | -9% | 43* | 12% | ? | 18 | 6%
c1ccc(Cc2cc(-c3ccccc3)on2)cc1 | ? | 90* | 241% | 175% | 36* | ?
COc1ccc(/C=C2\CN(Cc3ccccc3)C/C(=C\c3ccc(OC)c(O)c3)C2=O)cc1O | ? | -5 | 3.3µM* | 3.7µM* | 14* | ?
CCN(c1ccccc1)S(=O)(=O)c1cc(C(=O)Nc2ccc(F)c(F)c2)ccc1F | ? | -6 | ? | -14% | -2 | 14µM*
O=C1C(=O)c2ccccc2-c2ccccc21 | . | -41 | . | ? | -12 | .
CCCn1c(=N)n(CC(=O)C(C)(C)C)c2ccccc21 | -4% | -30 | ? | ? | -5 | 5%
O=C(/C=C/c1ccccc1)Nc1scc(-c2ccccc2)c1C(=O)O | . | 59* | 24% | ? | 30* | .
Clc1ccc(-c2noc(COc3ccccc3)n2)cc1 | 1% | 24 | 55% | 27% | -2 | ?
CC(C)Cc1cc(C(=O)NCc2cccs2)no1 | . | 84* | 113% | ? | 40* | .
CC(C)(C)[C@H]1C=C(C(=O)N2CCN(Cc3ccccc3)CC2)O[C@@H](OCc2ccc(CO)cc2)C1 | . | -7 | ? | ? | 1 | .
Cn1c(CCNC(=O)c2ccco2)nc2cc(NC(=O)C3CCCCC3)ccc21 | 9%[46.1 µM] | 37* | 24% | ? | 12* | 0%
O=C(NCc1cccs1)c1ccncc1 | 1% | 16 | 33% | . | -1 | 16%
SMILES | Marburg entry inh | Shiga inhibitor | Pf growth 48h | Pf growth 96h | Cycloheximide cs | Lassa entry inh
CCC(=O)Nc1ccc(NC(=O)c2ccccn2)cn1 | ? | 47* | 115% | 0% | 35* | 10µM*
Cc1ccc(S(=O)(=O)NC(CC(C)C)C(=O)N2CCOCCOCCOCC2)cc1 (centres undefined) | ? | -3 | -12% | -6% | 6 | -13%
CCOC(=O)CC(NC(=O)CCc1c(C)nc2nc(C)nn2c1C)c1ccc(OC(C)C)cc1 (centres undefined) | 6%[46.1 µM] | 14 | -1% | 20% | 2 | -4%[46.1 µM]
CC1(C)Nc2ccc(O)cc2-c2c1ssc2=S | 16% | -4 | ? | 8.3µM* | -2 | ?
O=C(CCS(=O)(=O)Cc1ccccc1)NCCc1ccccc1 | -1% | -5 | 9% | -14% | -3 | -3%
Cc1ccc(NC(=O)c2c(C)nn(-c3ccccc3)c2Cl)c(C)c1 | 8% | 60* | 17% | 9% | 23* | 2%
O=C(NCC(=O)N1CCN(c2ccccc2O)CC1)C1CCCCC1 | 4% | . | ? | ? | . | -13%
O=c1c(-c2cc3ccccc3o2)[n+]([O-])c2ccccc2n1OCc1ccccn1 | 9% | 101* | 111% | 322% | 48* | -13%
CCn1c(=O)[nH]c2cc(C(=O)Nc3cc(C)cc(C)c3)ccc2c1=O | ? | -17 | 4.7µM* | 30% | -5 | ?
COc1ccc(-n2c(SCC(=O)Nc3nccs3)nc3sc4c(c3c2=O)CCN(C)C4)cc1 | -21% | 10 | ? | ? | -4 | 4%
C[C@@H]1NC(=O)[C@@]2(C)[C@@H](c3ccccc3)[C@H]3COc4ccc(Cl)cc4[C@@H]3N2C1=O | . | . | 14% | ? | . | .
N/C(=N\OC(=O)c1ccccc1)c1ccccn1 | ? | -20 | -35% | ? | -8 | ?
COc1cccc(N2CCN(C(=O)/C=C/c3ccco3)CC2)c1 | -12%[46.1 µM] | 60 | ? | ? | 41* | 8%
Cc1ccc(Cn2cc(C(=O)c3ccc(C)cc3)c(=O)c3ccc(C)nc32)cc1 | ? | . | . | . | . | -5%[46.1 µM]
O=C(O)c1cc(N/N=C/c2ccc(N3CCOCC3)cc2)ccc1Cl | . | 137* | 203% | 390% | 59* | .
COc1ccc(N2CCN(C(=O)c3cccc(N4C(=O)C5C6C=CC(C6)C5C4=O)c3)CC2)cc1 (centres undefined) | . | -4 | 10µM* | 61% | 1 | .
Cn1c(-c2ccc3ccccc3n2)nc2cnccc21 | -16% | 49* | 223% | 358% | 27* | ?
O=C(OCc1nnc(-c2ccc(Cl)cc2)o1)c1ccc(O)cc1 | ? | 28* | -2% | 27% | 19* | 1%
O=C(O)c1cccc(N/N=C/c2cccc3ccccc23)c1 | 2µM* | 165* | 167% | 327% | 74* | ?
O=C(Oc1ccccc1)n1c(=S)oc2ccccc21 | ? | 34 | 11% | 2% | 8 | 26%
COc1ccc(NC(=O)c2cccs2)cc1 | ? | 78* | 333% | ? | 41* | ?
CC(C)C(O)(c1ccccc1)C(CN1CCOCC1)c1ccccc1 (centres undefined) | . | -4 | ? | 12% | -3 | .
O=C(O)c1cccc(N2C(=O)c3ccc(Oc4ccc(Cl)cc4)cc3C2=O)c1 | 5%[46.1 µM] | 26 | -4% | 9% | 20* | -3%
CC12CC(NC(=O)N1c1ccc(C(=O)N3CCN(c4ccc(F)cc4)CC3)cc1)c1ccccc1O2 (centres undefined) | -2% | -15 | ? | . | 2 | -14%
O=C1[C@H]2CC3C=CC2(O3)[C@@H]2OCCCN12 (some centres undefined) | . | . | 3% | 104% | . | .
